Assay [1] in a line: qHTS assay to identify small molecule agonists of the estrogen receptor alpha (ER-alpha) signaling pathway in the presence of an antagonist - cell viability counter screen (AID 1259386).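 Also: series mostly up to about 92 µM; cells exposed to compounds for 22 h at 37 °C before the viability read; nearly all actives have a fitted effect of over 30% in size.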 In outline:
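ICI-182,780 at 10.0nM final accompanies the compound titration (15 concentrations, 22hr, 37C) on VM7Luc4E2 cells. The CellTiter-Fluor fluorescence readout runs in the same wells as the luciferase assay.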
(Quantitative high-throughput screening tests each substance at several concentrations.)

In assay [2] the target is Progesterone receptor (Homo sapiens) (UniProt P06401). The assay is described as follows: qHTS assay to identify small molecule agonists of the progesterone receptor (PR) signaling pathway (AID 1346784; calls by dose curve; also: nearly all actives have a fitted effect of over 30% in size; also: potency is read from the fitted curve at half-maximal effect). In outline:
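Agonist mode, quantitative HTS format in a HEK 293T line expressing a UAS-controlled beta-lactamase reporter; 16 hr compound exposure at 37C in 2% charcoal-stripped FBS, then LiveBLAzer B/G FRET fluorescence.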

Assay [3] shares this target. The assay can be described thus: qHTS assay to identify small molecule antagonists of the progesterone receptor (PR) signaling pathway (AID 1346795; active = well fitted inhibition curve with a large enough effect in the signal ratio in the repeat runs, not every such curve was filed as active; the % refers to the signal ratio). Put shortly:
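HEK293T PR-UAS-bla reporter cells in charcoal-stripped serum (2%) received compound after a 6 hr settling period, followed by R5020 agonist at 1 nM final; 16 hr incubation preceded the FRET substrate step and fluorescence measurement.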

Assay [4] is described as follows: qHTS assay to identify small molecule antagonists of the progesterone receptor (PR) signaling pathway - cell viability counter screen (AID 1346798). Also: series mostly up to about 92 µM; nearly all actives have a fitted effect of over 50% in size. Put shortly: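 Same-well multiplex: after 16 hr at 37C with compound and R5020 stimulation, HEK293T cells carrying a UAS-bla reporter received LiveBLAzer substrate (2 hr RT), then CellTiter-Glo (30 min RT) for luminescent viability.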

Assay [5] can be described thus: qHTS assay to identify small molecule antagonists of the TGF-beta/Smad signaling pathway - cell viability counter screen (AID 1346824). Also: nearly all actives have a fitted effect of over 50% in size. Put shortly: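 SBE-bla HEK 293T cells, incubated overnight, then compound plus 0.25 ng/mL TGF-beta1 (stock added) for 5 hr at 37 C. Viability was read in the same wells by CellTiter-Glo luminescence after 30 min at room temperature.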

The nature of assay [6]: qHTS assay to identify small molecule agonists of the TGF-beta/Smad signaling pathway - cell viability counter screen (AID 1346829). Also: top concentration of the series differs between compounds; nearly all actives have a fitted effect of over 45% in size. In outline:
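Luminescence from CellTiter-Glo, read after a 30 min room-temperature incubation, gives cell viability of SBE-bla HEK 293T cells treated 5 hr with compounds at 37 C.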

Assay [7] is described as follows: qHTS assay to identify small molecule agonists of the TGF-beta/Smad signaling pathway (AID 1346859; active = well fitted activation curve with a large enough effect in the signal ratio in the repeat runs, not every such curve was filed as active; the % refers to the signal ratio; also: series mostly up to about 77 µM). Put shortly:
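Smad-responsive beta-lactamase reporter cells (HEK 293T) received compounds from DMSO stocks after overnight attachment, were incubated 5 hr, then treated 2 hr with FRET substrate before dual-emission fluorescence measurement (405 nm excitation).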

Assay [8] addresses Thyrotropin-releasing hormone receptor (Homo sapiens) (UniProt P34981). The assay is described as follows: qHTS assay to identify small molecule antagonists of the thyrotropin-releasing hormone receptor (TRHR) signaling pathway (AID 1346877; active = well fitted inhibition curve with a large enough effect in the repeat runs, not every such curve was filed as active; also: series mostly up to about 51 µM). Put shortly: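 Screening used HEK293 cells engineered with TRHR, with a brief 5 min room-temperature compound exposure preceding addition of TRH to 1 nM. The read-out was kinetic calcium-dye fluorescence, concentration-response from 15 doses in triplicate.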

The target is the same in assay [9]. The assay can be described thus: qHTS assay to identify small molecule agonists of the thyrotropin-releasing hormone receptor (TRHR) signaling pathway (AID 1346891; calls by dose curve;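 also: HEK293 cells expressing TRHR with calcium dye readout; series mostly up to about 58 µM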). In outline:
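Agonist-mode calcium mobilisation screen: TRHR-transfected HEK293 cells cultured overnight (18 h), dye-loaded for 2 h at 37 °C, exposed to compounds, and monitored by fluorescence for 3 min.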

Assay [10] is described as follows: Caspase-3/7 induction in HepG2 cells by small molecules, qHTS assay (AID 1346978). Also: nearly all actives have a fitted effect of over 15% in size. In outline: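 Wild-type HepG2 cells, 2,000/well, settled 5 hr at 37 C and 5% CO2, then compound-treated for 17 hr; caspase-3/7 activity read by luminescent Caspase-Glo 3/7 after 30 min at room temperature.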
A short description of assay [11]: Caspase-3/7 induction in CHO-K1 cells by small molecules, qHTS cell viability counter screen (AID 1346979). Also: nearly all actives have a fitted effect of over 35% in size. Also: potency is read from the fitted curve at half-maximal effect. Put shortly:
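In the same wells as the caspase read, viability of compound-treated wild-type CHO-K1 cells was assessed using CellTiter-Fluor, added after 16hr at 37C and measured by fluorescence following 1hr further incubation.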

Assay [12] in a line: Caspase-3/7 induction in CHO-K1 cells by small molecules, qHTS assay (AID 1346980). Also: nearly all actives have a fitted effect of over 15% in size. In outline:
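Wild-type CHO-K1 cells exposed to compounds for 17hr at 37 C, 5% CO2. Caspase-3/7 activity then measured by Caspase-Glo 3/7 luminescence after 30min at room temperature.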

Assay [13] can be described thus: Caspase-3/7 induction in HepG2 cells by small molecules, qHTS cell viability counter screen (AID 1346981). Also: series mostly up to about 92 µM; nearly all actives have a fitted effect of over 30% in size. Put shortly:
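Multiplexed with the caspase-3/7 assay: HepG2 cells, 16 hr compound treatment, CellTiter-Fluor viability detection by fluorescence.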

Assay [14] deals with Nuclear receptor subfamily 1 group I member 2 (Homo sapiens) (UniProt O75469). The assay can be described thus: Human pregnane X receptor (PXR) small molecule agonists, qHTS assay (AID 1346982). Also: nearly all actives have a fitted effect of over 35% in size. Put shortly:
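We seeded PXR-Luc HepG2 cells in assay medium containing 5% charcoal-stripped FBS, added compounds 5 hr later, incubated 24 hr, and read luminescence with ONE-Glo reagent.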

Assay [15] deals with Acetylcholinesterase (Homo sapiens) (UniProt P22303). The assay can be described thus: Acetylcholinesterase (AChE) small molecule antagonists: colormetric cell-based qHTS assay (AID 1347395; calls by dose curve; also: nearly all actives have a fitted effect of over 30% in size). Put shortly:
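Endogenous AChE of human neuroblastoma SH-SY5Y cells was measured with an Ellman-type DTNB/acetylthiocholine mix. Compound pretreatment lasted 30 min at 37 C; substrate reaction ran 90 min at 37 C.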

The nature of assay [16]: Human pregnane X receptor (PXR) small molecule agonists, qHTS cell viability counter screen (AID 1346977). Also: nearly all actives have a fitted effect of over 50% in size. In outline: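 Measures live-cell protease fluorescence (CellTiter-Fluor) in PXR-Luc HepG2 cells treated 24hr with compounds at 37C. Cells had 5hr to attach before pin transfer of DMSO solutions.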
The target in assay [17] is Nuclear receptor subfamily 1 group I member 2 (Rattus norvegicus) (UniProt Q9R1A7). The assay is described as follows: Rat pregnane X receptor (rPXR) activation by small molecules, qHTS assay (AID 1346983). Also: nearly all actives have a fitted effect of over 20% in size. The note with it: rPXR luciferase reporter cells, One-Glo luminescence, 24 h; stronger effect = higher value. Put shortly: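 Cell-based rPXR activation assay: rPXR cells, 2,000 per well, rested 5hr at 37 C, then exposed to compounds in DMSO for 24 hr at 37 C. Luciferase activity read by One-Glo luminescence after 30 min at room temperature.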

Assay [18] can be described thus: qHTS assay to identify small molecule agonists of the progesterone receptor (PR) signaling pathway - cell viability counter screen (AID 1346799; calls by dose curve; also: nearly all actives have a fitted effect of over 45% in size). Put shortly:
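Counter screen for cytotoxicity: compound-treated PR-UAS-bla HEK293T cells (16 hr, 37C, 5% CO2) were assayed with CellTiter-Glo, luminescence measured after 30 min at room temperature.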

Assay [19] addresses Nuclear receptor subfamily 1 group I member 2 (Homo sapiens) (UniProt O75469). The assay can be described thus: CYP3A4 induction through human pregnane X receptor (PXR) by small molecules, qHTS assay (AID 1346984). Also: nearly all actives have a fitted effect of over 40% in size. Put shortly: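 qHTS, concentration-response format: HepG2 DPX-2 line, PXR/CYP3A4-luc. Exposure 24 h, 37C. Substrate Luciferin-IPA 3uM final, 3 h. Detection One-Glo, 30 min RT.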

The target is the same in assay [20]. The assay is described as follows: Human pregnane X receptor (PXR) activation by small molecules, qHTS assay (AID 1346985). Also: nearly all actives have a fitted effect of over 40% in size. In outline:
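DPX-2 cells (HepG2 co-transfected with a PXR response element and a CYP3A4-promoter luciferase construct) were seeded at 2,000 per well, rested 5 hr at 37C, then exposed to DMSO-dissolved compounds for 24 hr. Activation was read as luciferase luminescence.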

Each structure is given as a SMILES string. Several values for one entry are separate records, joined by “and”; a condition that tells them apart may be missing. Equal entries are not always repeated. Unmarked numbers belong to inactive results. Results filed as inconclusive are left out. Activity calls are given as the source filed them. Unless noted, calls follow the shape of the dose curve; as a rule, active = well fitted curve in the direction sought with a large enough effect in the repeat runs; inconclusive = weak or mixed curves; inactive = no such curve, though single readings can be large; an effect the other way counts as inactive or inconclusive.
% is scaled to controls: 0 for no effect and ±100 for the full control effect.

Progesterone receptor (Homo sapiens), sequence (P06401 whole entry, looked up): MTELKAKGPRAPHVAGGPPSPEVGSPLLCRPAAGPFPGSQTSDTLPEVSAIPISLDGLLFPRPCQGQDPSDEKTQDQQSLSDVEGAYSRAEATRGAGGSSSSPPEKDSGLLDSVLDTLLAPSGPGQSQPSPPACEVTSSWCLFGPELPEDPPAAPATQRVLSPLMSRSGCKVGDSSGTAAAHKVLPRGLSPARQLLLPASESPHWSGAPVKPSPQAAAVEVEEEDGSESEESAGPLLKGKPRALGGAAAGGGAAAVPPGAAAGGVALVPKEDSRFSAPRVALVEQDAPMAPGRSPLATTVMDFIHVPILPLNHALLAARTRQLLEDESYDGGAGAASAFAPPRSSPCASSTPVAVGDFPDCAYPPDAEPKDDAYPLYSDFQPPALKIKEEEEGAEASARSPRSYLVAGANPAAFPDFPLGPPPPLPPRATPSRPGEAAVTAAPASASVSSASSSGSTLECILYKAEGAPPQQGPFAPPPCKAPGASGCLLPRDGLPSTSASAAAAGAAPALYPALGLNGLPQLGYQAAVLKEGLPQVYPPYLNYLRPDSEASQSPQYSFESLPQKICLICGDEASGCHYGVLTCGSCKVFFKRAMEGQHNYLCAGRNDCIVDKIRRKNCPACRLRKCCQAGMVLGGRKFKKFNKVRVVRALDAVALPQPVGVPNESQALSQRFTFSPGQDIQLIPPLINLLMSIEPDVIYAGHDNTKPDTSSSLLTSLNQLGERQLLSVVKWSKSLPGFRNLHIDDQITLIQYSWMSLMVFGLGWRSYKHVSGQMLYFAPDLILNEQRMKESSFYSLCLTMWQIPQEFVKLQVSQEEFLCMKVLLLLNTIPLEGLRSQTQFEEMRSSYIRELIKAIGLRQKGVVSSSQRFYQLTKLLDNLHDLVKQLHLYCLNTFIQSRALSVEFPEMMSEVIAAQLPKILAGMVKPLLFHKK
Thyrotropin-releasing hormone receptor (Homo sapiens), sequence (P34981 whole entry, looked up): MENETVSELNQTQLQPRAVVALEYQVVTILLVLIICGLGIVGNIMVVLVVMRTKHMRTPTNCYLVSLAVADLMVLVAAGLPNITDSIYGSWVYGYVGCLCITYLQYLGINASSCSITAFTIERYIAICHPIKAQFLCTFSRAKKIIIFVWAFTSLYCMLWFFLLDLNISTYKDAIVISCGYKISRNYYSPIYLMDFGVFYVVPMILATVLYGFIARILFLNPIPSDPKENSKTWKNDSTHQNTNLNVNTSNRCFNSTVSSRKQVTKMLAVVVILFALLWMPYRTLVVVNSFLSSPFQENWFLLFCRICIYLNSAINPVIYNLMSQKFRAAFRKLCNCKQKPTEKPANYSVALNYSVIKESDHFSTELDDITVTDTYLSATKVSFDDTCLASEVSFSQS
Nuclear receptor subfamily 1 group I member 2 (Homo sapiens), sequence (O75469 whole entry, looked up): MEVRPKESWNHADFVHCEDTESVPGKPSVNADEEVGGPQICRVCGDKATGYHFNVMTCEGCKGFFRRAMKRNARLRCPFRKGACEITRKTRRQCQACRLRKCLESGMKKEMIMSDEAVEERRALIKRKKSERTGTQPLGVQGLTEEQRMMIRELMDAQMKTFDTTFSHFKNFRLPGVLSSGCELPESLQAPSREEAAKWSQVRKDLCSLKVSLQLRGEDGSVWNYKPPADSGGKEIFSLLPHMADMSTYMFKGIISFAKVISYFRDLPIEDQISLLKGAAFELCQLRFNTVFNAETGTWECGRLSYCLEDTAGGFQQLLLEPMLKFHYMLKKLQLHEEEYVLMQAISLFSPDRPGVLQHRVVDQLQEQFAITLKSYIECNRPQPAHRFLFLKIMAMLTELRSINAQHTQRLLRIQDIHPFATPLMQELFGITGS
Acetylcholinesterase (Homo sapiens), sequence (P22303 whole entry, looked up): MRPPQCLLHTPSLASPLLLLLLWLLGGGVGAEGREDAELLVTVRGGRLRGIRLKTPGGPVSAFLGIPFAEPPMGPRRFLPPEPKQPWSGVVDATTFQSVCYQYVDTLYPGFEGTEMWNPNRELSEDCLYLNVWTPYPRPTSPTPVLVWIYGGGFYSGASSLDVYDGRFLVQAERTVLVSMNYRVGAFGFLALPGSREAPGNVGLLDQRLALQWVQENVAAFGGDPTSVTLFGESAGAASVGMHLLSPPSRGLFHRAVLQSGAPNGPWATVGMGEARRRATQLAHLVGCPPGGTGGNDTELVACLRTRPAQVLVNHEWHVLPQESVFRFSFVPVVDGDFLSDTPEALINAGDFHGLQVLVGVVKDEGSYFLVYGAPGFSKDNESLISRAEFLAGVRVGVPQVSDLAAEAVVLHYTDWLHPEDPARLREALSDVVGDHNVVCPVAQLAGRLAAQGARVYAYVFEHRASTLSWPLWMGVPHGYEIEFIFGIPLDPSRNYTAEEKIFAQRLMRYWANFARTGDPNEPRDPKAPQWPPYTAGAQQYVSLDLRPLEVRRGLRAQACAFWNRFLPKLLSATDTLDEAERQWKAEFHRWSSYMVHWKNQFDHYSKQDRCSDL
Nuclear receptor subfamily 1 group I member 2 (Rattus norvegicus), sequence (Q9R1A7 whole entry, looked up): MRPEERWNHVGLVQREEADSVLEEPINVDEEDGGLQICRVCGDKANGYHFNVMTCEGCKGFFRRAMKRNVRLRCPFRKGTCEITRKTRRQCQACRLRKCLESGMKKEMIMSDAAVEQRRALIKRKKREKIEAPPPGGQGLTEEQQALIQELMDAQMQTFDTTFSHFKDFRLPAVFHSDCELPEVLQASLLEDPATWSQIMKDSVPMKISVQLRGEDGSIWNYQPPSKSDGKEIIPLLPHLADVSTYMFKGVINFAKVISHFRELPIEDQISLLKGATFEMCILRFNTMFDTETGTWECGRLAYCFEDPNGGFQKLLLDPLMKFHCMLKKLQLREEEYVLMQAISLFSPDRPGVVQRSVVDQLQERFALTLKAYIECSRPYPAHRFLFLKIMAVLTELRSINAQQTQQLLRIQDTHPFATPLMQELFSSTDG

For the compound `CN(C)CCN(C)C`, the Potency entry in assay [1], in assay [3], in [4], in [6], in assay [8] and in assay [11] was “inactive” each time. Also, the Potency entry in assay [13], in assay [14] and in assay [15] was “inactive” each time. In addition, the Potency in assay [2] is 27.2 µM (active). The result in assay [5], in [7], in assay [9], in assay [10] and in assay [12] was inactive.
`BrCCc1ccccc1`: the Potency result in assay [1], in assay [2], in assay [3], in assay [4], in assay [8] and in assay [16] was “inactive” each time. Also, the Potency entry in assay [11], in [13], in assay [14] and in assay [15] was “inactive” in each case. The compound was classed as inactive in assay [5], in [7], in assay [9], in [10] and in assay [12].
In the case of `CC(C)(C)c1cc(O)ccc1O`, the Potency result in assay [1], in assay [2], in assay [3], in assay [8], in assay [16] and in [13] was “inactive” each time. Besides, the outcome in [5], in assay [7], in assay [9], in assay [10] and in assay [12] was inactive. For the same compound, in [11], the Potency is 43.3 µM (active) and 61.1 µM (active). Moreover, the max activation in assay [17] was -1.85%.
Regarding `COc1cc(CC(C)N)cc(OC)c1OC` (stereo not given), the Potency entry in assay [1], in assay [2], in assay [3], in assay [18], in assay [6] and in [8] was “inactive” in each case. Besides, the Potency result in [16], in assay [11], in [13], in assay [14] and in assay [15] was “inactive” each time. Also, the call in assay [5], in [7], in [9], in assay [10] and in [12] was inactive.
On to `Cc1ccc2cc(C)ccc2c1`, for which the Potency result in assay [1], in assay [2], in [3], in assay [4], in [6] and in assay [8] was “inactive” throughout. Moreover, the Potency result in assay [16], in [11], in [13], in assay [14] and in [15] was “inactive” in each case. The compound was classed as inactive in [5], in assay [7], in [9] and in assay [10].
Take `C[C@@H](N)[C@@H](O)c1ccccc1`: the Potency entry in assay [1], in [2], in [3], in [4], in [6] and in assay [8] was “inactive” each time. The Potency entry in assay [11], in assay [13], in assay [14], in [19] and in assay [20] was “inactive” in each case. The outcome in assay [5], in [7], in [9] and in assay [10] was inactive. For the same compound, the max activation in assay [17] was -1.4%.
Take `NCCOS(=O)(=O)O`: the Potency result in [1], in [2], in assay [3], in assay [18], in assay [6] and in [8] was “inactive” throughout. The Potency result in [16], in assay [11], in [13] and in assay [15] was “inactive” in each case. Also, the call in assay [5], in [7], in [9], in assay [10] and in [12] was inactive.

(Values after PubChem BioAssay (Tox21).)
